Screens: PubChem BioAssay, Sanford-Burnham Center for Chemical Genomics
Compounds with a hit are over-represented: about 31% of the library has one in this group of screens.
PLAP act = human PLAP activation. P05187. purified PLAP enzyme, luminescent substrate read-out; active compounds read high. activation fold at 20 µM. 96,000 tested, 1.2% active. AID 696; in the data active = activation fold above about 2
CYP2C9 activ = CYP2C9 (human) activation; P11712; recombinant CYP2C9, luciferin-H conversion, luminescence; active compounds read high; factor 1 = untreated enzyme, 0 = blocked; activation factor at 5 µM; 96,000 tested, 1.4% active;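 active = activation factor of 2 or more for CYP2C9 at a 5 µM dose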
Target sequence (P11712 whole entry, looked up): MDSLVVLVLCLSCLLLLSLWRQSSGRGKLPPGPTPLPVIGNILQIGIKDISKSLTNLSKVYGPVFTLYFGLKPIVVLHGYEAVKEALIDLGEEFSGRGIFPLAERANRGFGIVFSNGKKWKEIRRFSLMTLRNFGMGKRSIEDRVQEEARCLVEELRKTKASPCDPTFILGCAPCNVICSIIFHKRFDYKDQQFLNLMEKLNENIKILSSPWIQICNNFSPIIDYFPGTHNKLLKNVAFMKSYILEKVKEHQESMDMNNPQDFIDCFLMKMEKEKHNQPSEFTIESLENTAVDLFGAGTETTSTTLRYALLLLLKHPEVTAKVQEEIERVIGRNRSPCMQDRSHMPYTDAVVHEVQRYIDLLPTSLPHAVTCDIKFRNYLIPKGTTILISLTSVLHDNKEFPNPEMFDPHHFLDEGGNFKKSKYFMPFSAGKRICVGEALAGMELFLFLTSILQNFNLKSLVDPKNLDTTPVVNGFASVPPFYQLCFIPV
CYP2C19 inh = blocks human cytochrome P450 2C19; P33261; CYP2C19 Supersomes, luciferin-H EGE luminescence, 30 min; inhibition, % at 5 µM; 96,000 tested, 21% active; AID 778;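 active = CYP2C19 inhibition above a set limit at 5 µM in the primary screen, cut at about 50% in these data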
CYP2C19 activ = increases human CYP2C19 enzyme activity | activation factor at 5 µM | 96,000 tested, under 10 active | recombinant CYP2C19, luciferin-H EGE luminescence; active compounds read high; 0 = fully inhibited enzyme, 1 = untreated enzyme | P33261;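 active = activation factor of at least 2 at 5 µM in the primary screen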
CYP2C9 inhib = human CYP2C9 inhibition. P11712. CYP2C9 Supersomes, luciferin-H conversion, luminescence. inhibition, % at 5 µM. 96,000 tested, 20% active;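 active = blocking of liver enzyme CYP2C9 beyond about 50% at 5 µM, limit read from the data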
Each line names hits and unclear results; the compound was inactive in the other large screens.

O=C(OCCN1C(=O)c2ccccc2C1=O)c1cc2ccccc2o1	none
O=C(CN1C(=O)C2C3C=CC(C3)C2C1=O)NCc1ccc2c(c1)OCO2 (configuration not stated)	none
CC1CCCC(NC(=O)c2cn(C)c3ccc(S(=O)(=O)N4CCCC4)cc3c2=O)C1C (configuration not stated)	CYP2C9 inhib 73
c1ccc2c(c1)oc1c(NCCCn3ccnc3)ncnc12	CYP2C19 inh 80.0, CYP2C9 inhib 91.7
CC(C)C(=O)Nc1ccc(C(=O)NNC(=O)c2ccco2)cc1	none
CSc1ccc(C2C(C#N)=C(N)N(c3ccccc3)C3=C2C(=O)CCC3)cc1 (configuration not stated)	CYP2C19 inh 74, CYP2C9 inhib 90
CCN(CC)C(=O)CSCc1cnn(-c2ccccc2)c1-n1cccc1	none
O=C(Nc1ccsc1C(=O)N1CCCCCC1)c1ccccc1	none
Cn1ncc(C#N)c1NC(=O)C1CC(c2ccc(Cl)c(Cl)c2)=NO1 (configuration not stated)	CYP2C19 inh 85, CYP2C9 inhib 51
O=C(NCC(c1cccnc1)N1CCN(c2ccccc2)CC1)c1ccc2c(c1)OCO2 (configuration not stated)	CYP2C19 inh 59, CYP2C9 inhib 76
CC(C)C1Cc2[nH]c(=O)c(C(=O)O)cc2CO1 (configuration not stated)	none
COc1ccc(S(=O)(=O)N(CC(=O)NCC2CCCO2)c2ccccc2)cc1OC (configuration not stated)	none
CS(=O)(=O)N(Cc1cc2ccccc2[nH]c1=O)C1CCCCC1	none
O=C(Cn1nnc2c(cnn2-c2ccc(F)cc2)c1=O)OC1CCCCC1	CYP2C19 inh 62
Cc1cc(Cl)ccc1NC(=S)Nc1cccnc1	CYP2C19 inh 54
O=C(O)CCn1[nH]c(=O)c2ccccc2c1=O	none
CCn1c(SCC(=O)c2cc(C)n(-c3ccc(C(=O)OC)cc3)c2C)nnc1-c1cccnc1	none
COc1ccccc1CNCc1cc(OC)c(OC)cc1OC	none
CCCc1cc(=O)[nH]c(SCc2cc(C(=O)OC)c(C)o2)n1	CYP2C19 inh 77, CYP2C9 inhib 87
CCOc1ccc(S(=O)(=O)N2CCN(Cc3ccccc3)CC2)c2cccnc12	none
Cc1cc(NC(=O)c2c(Cl)cnn2C)no1	none
COc1ccc(C(=O)C[n+]2ccc3c(c2)nc(-c2ccc(OC)cc2OC)n3C)cc1	none
CCNC(=O)NC(=O)C(C)Sc1ccc2c(c1)OCCO2 (configuration not stated)	CYP2C19 inh 52.8
Cc1ccc(S(=O)(=O)Nc2nc3ccccc3nc2N2CCN(c3ccccc3F)CC2)cc1	CYP2C9 inhib 100
Cc1n[nH]c(C)c1C(=O)CC1(O)C(=O)N(CCc2ccccc2)c2ccc(Cl)cc21 (configuration not stated)	CYP2C19 inh 99.3, CYP2C9 inhib 95.0
O=C(CSc1ncc(-c2ccccc2)nn1)NCc1ccco1	none
C=CCNC(=O)C1CCN(c2nc(C)cc(-c3ccccc3)n2)CC1	CYP2C19 inh 82.4, CYP2C9 inhib 77.3
CCOCC(=O)Nc1c(C(=O)Nc2ccc(OC)cc2OC)oc2ccccc12	CYP2C9 inhib 71
Cc1ccc(C(=O)C2=C(O)C(=O)N(CCN3CCOCC3)C2c2ccccn2)o1 (configuration not stated)	none
Cc1cc(C(=O)CSc2nnc(-c3cccc(F)c3)n2N)c(C)n1Cc1ccc2c(c1)OCO2	none
NC(=O)C1(N2CCCCC2)CCN(C(=O)CCCn2c(=O)[nH]c3ccsc3c2=O)CC1	none
Cn1c(SCc2nc(-c3ccc(Cl)cc3)no2)nnc1-c1ccccc1	none
O=C(c1ccc2c(c1)OCCCO2)c1cccs1	CYP2C19 inh 74.4, CYP2C9 inhib 59.6
CCC(=O)Nc1ccc(-c2nn3c(C)nnc3s2)cc1C	none
COC(=O)c1[nH]c2cccc(Cl)c2c1NC(=O)CN(C)C1CCCCC1	CYP2C9 inhib 63.3
O=C(C1CC1)N1CCN=C1SCc1ccccc1	CYP2C19 inh 83
COc1ccc(S(=O)(=O)NNC(=O)C2Cc3c(ccc4ccccc34)O2)cc1 (configuration not stated)	none
CCOC(=O)CSc1nnc(CNC(=O)c2ccccc2OC)n1-c1ccc(OC)cc1	none
COc1ccc(NC(=O)C2CCC(CNc3c(N4CCC(C)CC4)c(=O)c3=O)CC2)cc1OC (configuration not stated)	none
CC1(c2ccccc2)CC(C)(C)N2C(=O)C3(C(C#N)=C(N)Oc4cc(O)ccc43)c3cccc1c32 (configuration not stated)	none
COC(=O)c1c(CSc2ccc(Cl)cc2)noc1C(=O)NCc1ccco1	none
CCCN(CCO)Cc1ccc(F)c(Br)c1	none
Cc1cc(C)n2ncc(C(=O)NCc3cccnc3)c2n1	none
CC(C)OCC(O)CS(=O)Cc1ccccc1 (configuration not stated)	none
Cn1c2ccccc2c2ncn(CCC3=CCCCC3)c(=O)c21	CYP2C19 inh 71.0, CYP2C9 inhib 83.8
Cc1cc(O)c(C(C[N+](=O)[O-])c2ccc(Cl)cc2Cl)c(=O)o1 (configuration not stated)	CYP2C19 inh 77.1, CYP2C9 inhib 97.6
CSc1cccc(NC(=O)c2ccco2)c1	CYP2C19 inh 57.9
COc1cccc(C2(O)CCN(C(=O)Cc3cccnc3)CC2)c1	CYP2C19 inh 73.1
Cc1ccc(-c2nc(-c3cccnc3)no2)cc1	CYP2C19 inh 76.0
O=C(NCCc1cn2ccccc2n1)C1CCCCC1	none
CN1CCN(CP(=O)(N2CCOCC2)N2CCOCC2)CC1	none
COC(=O)c1nnn(CC(=O)Nc2ccc(C)c(F)c2)c1C(=O)OC	none
COc1ccc(CNC(=S)Nc2cc(C)cc(C)c2)cc1	CYP2C9 activ 2
CC1CCCN(C(=O)CCCn2c(=S)[nH]c3ccccc3c2=O)C1 (configuration not stated)	CYP2C19 inh 53, CYP2C9 inhib 51
O=C(CN1C(=O)c2ccccc2C1=O)Nc1ccccc1C(=O)N1CCCC1	none
COc1cc(C(=O)NCCC(=O)NCCCN2CCCCC2)cc(OC)c1OC	none
COc1cccc2[nH]c3c(N4CCCCC4)ncnc3c12	none
O=C(NCc1cccs1)C1CCCN1S(=O)(=O)c1ccccc1F (configuration not stated)	CYP2C19 inh 52.7
CCOC(=O)C1(CC)CC(CSc2nc3ccccc3[nH]2)OC1=O (configuration not stated)	CYP2C19 inh 51.8, CYP2C9 inhib 81.6
Cc1cc(C(=O)N/N=C/c2ccccc2Br)no1	none
Cc1cc(C)n(-c2nc(-c3cccc(Cl)c3)cs2)n1	none
COc1ccc(OC)c(C2C(C(=O)Nc3nc4ccccc4s3)=C(C)NC3=C2C(=O)CCC3)c1 (configuration not stated)	CYP2C19 inh 63.9, CYP2C9 inhib 74.1
